About 13,000 (27%) of roughly 48,000 compounds showed an effect of 50% or more. The list shows a part of the results.
Tested on: Wolbachia pipientis
Assay: Anti-Wolbachia Cell-Based Screen
Assay type: functional
Set-up: scale not given: in the data most compounds retested in dose-response had high values
Settings: 5 µM

SMILES	Percent Effect [%]
CC(C)CCN1CCCC(Cn2cc(CCO)nn2)C1 (stereo unspecified)	-4.048
CC(C)c1cc(COCCCC(=O)O)no1	94.89
FC(F)(F)Cn1ccnc1CN1CCOC(Cn2cccn2)C1 (stereo unspecified)	-0.9498
Cc1oc(C(C)C)cc1C(=O)N1C[C@H]2CC[C@@H]1CN(C(=O)N(C)C)C2	-18.45
NC(=O)N1CCCC(C(=O)N2CCc3c(nc(CC4CC4)[nH]c3=O)C2)C1 (stereo unspecified)	10.65
CCN(C)c1ncnc2c1CCN(C(=O)c1cnccn1)CC2.O=C(O)C(F)(F)F	3.18
CN1CCN(CCCNS(=O)(=O)Cc2ccccc2F)CC1	-19.52
CN1CCCC2(CC1)CCN(C(=O)CCc1ccccc1F)CC2	-19.97
CC(C)N1C[C@H](NC(=O)c2coc(COc3cccc(F)c3)n2)[C@@H](O)C1	0.03825
O=C(c1cc(F)ccc1F)C1CCN(C(=O)c2ccco2)CC1	137.2
COc1ncnc2c1CCN(CC1CCOC1)CC2 (stereo unspecified)	-41.04
O=S(=O)(C1CC1)N1CCC2(COCc3cnc(-c4cccnc4)nc32)C1 (stereo unspecified)	112.6
CC(C(=O)NC1CC1)S(=O)(=O)Cc1nc(Cc2ccccc2)no1 (stereo unspecified)	-3.587
Cc1cccc(-c2ccc(C(=O)NCC3CCCOC3)c(=O)[nH]2)c1 (stereo unspecified)	108.2
COc1ccc(OC)c(Sc2ncccc2C(=O)NCC2CC2)c1	167.1
O=C(NCCCn1cncn1)c1ccc(-c2ccccc2)[nH]c1=O	-1.732
CCn1cc(SCC(=O)N2CCCC(O)(CO)C2)c2ccccc21 (stereo unspecified)	-16.21
COc1c(CNC2CCOc3ccccc32)c(C(C)C)nn1C (stereo unspecified)	-0.8821
Cc1noc(CN(C)C(=O)CCn2cnc3ccccc32)n1	-9.657
O=C(NCC(Cc1cccc(F)c1)N1CCCC1=O)c1ccccc1 (stereo unspecified)	-3.129
CC1(C)CC(CC(=O)N2CC(C)(C)[C@@](C)(O)C2)CC(C)(C)N1	-10.88
Cc1ccc(C2CCCCCN2CCCS(C)(=O)=O)o1 (stereo unspecified)	-22.51
Nc1nc(C2CCN(C(=O)c3cnco3)CC2)cs1	114.6
COCCO[C@H]1CCN(C(=O)c2cnccn2)[C@H]1Cc1ccncc1	-26.79
CNC(=O)C1Cc2ccccc2CN1CCc1cccs1 (stereo unspecified)	15.23
Cl.c1cnc(Nc2cncc(C3CCCN3)n2)cn1 (stereo unspecified)	154.6

SMILES	Percent Effect [%]
Cc1cc(C(=O)NCC(O)CN2CCCC2=O)ccc1F (stereo unspecified)	-5.14
CCC(Cn1ccnc1)n1cnc2scc(C)c2c1=O (stereo unspecified)	110.7
CCOCC(=O)Nc1ncn(Cc2cccc(Br)c2)n1	5.844
CC(C)(C)c1cn2nc(N3CCCC3Cn3cncn3)sc2n1 (stereo unspecified)	-4.327
COCC1CN(C(=O)c2ccco2)Cc2cn(C)nc21.O=C(O)C(F)(F)F (stereo unspecified)	-0.009633
CO[C@@H]1CC[C@H]2[C@H]1OCCN2C(=O)c1ccco1	-5.889
Cc1nc(CN2CCC3(CC2)CC(=O)N(C)c2ccccc23)cs1.O=C(O)C(F)(F)F	-15.31
O=C(O)C(F)(F)F.O=C(c1ccoc1)N1CC[C@H]2OCC[C@@]2(COc2ncccc2F)C1	0.551
CC1(C)CC1(C(=O)N1CC(c2cccnc2)C1)c1ccccc1F (stereo unspecified)	-22.23
COc1cc(F)ccc1C(C(=O)O)N1CCN(C2CCCCC2)CC1 (stereo unspecified)	-11.47
CC(C)c1cccc(S(=O)(=O)NCCCN2CCC(O)CC2)c1	-12.32
CN(C)c1ccc(CC2CCN(c3cnccn3)CC2)nn1	90.64
Cc1ncncc1-c1ccnc(N(C)C)n1	99.71
Cn1c(CN2CCCC2)nnc1C1CCCN(C(=O)CN2CCCC2)C1 (stereo unspecified)	-18.41
COCCN1CCN(C(=O)c2ccccc2C(C)=O)[C@H]2CS(=O)(=O)C[C@H]21	-3.299
Cc1cc(NC(=O)CCN2CCCCC2Cn2cncn2)no1 (stereo unspecified)	123.3
COc1ccc(N2Cc3n[nH]c(=O)n3C2=O)cc1	-0.5114
Cc1nn(C)c2c(N(C)Cc3ccco3)nc(C3CC3)nc12	91.93
CCC1CN(C(=O)c2ccccc2C#N)CCN1C(C)C (stereo unspecified)	-3.955
CC(C)S(=O)(=O)N(C)C(=O)CCc1ccsc1	-69.32
CC(CNC(=O)Nc1cn[nH]c1)N1CCc2ccccc2C1 (stereo unspecified)	-5.86
COCC(C)(CCO)NC(=O)Nc1cccc(Br)c1C (stereo unspecified)	7.029
CC(C)=CCn1ncc(N2CCCCC2)cc1=O	8.054
CC(=O)N1CCO[C@@H]2CN(S(=O)(=O)c3cccnc3)C[C@@H]2C1.O=C(O)C(F)(F)F	105.8
CSCC(=O)N1C[C@H]2CC[C@@H]1CN(C1Cc3ccccc3C1)C2	0.6506
COC(=O)c1cccc(C(=O)N2CCN(c3cccc(C)c3C)CC2)n1	-16.02

SMILES	Percent Effect [%]
COCCOC1CCN(C(C(=O)O)c2ccc(OC)c(F)c2)CC1 (stereo unspecified)	107.6
Cc1ccc(CN2CCC3(CC2)CC3CN(C)Cc2cccnc2)o1.O=C(O)C(F)(F)F.O=C(O)C(F)(F)F.O=C(O)C(F)(F)F (stereo unspecified)	5.127
CC(C)n1cnc(C2CN(C)c3ccc(C(=O)NCC4CC4)cc32)n1 (stereo unspecified)	-10.28
CCOc1ccc(CCCC(=O)N2CC[C@H](NC(C)=O)C2)cc1C	116.5
Cc1nc(CNC(=O)NC2CC(C)(C)OC2(C)C)sc1C (stereo unspecified)	-0.2444
N#Cc1cccc(NC2CC(=O)N(Cc3cccc(F)c3)C2)n1 (stereo unspecified)	7.096
c1cncc(COCC2C[C@@H]3OCCN(Cc4cccnc4)[C@H]3C2)c1 (stereo partly specified)	111.6
COCCN(Cc1ccoc1)C(=O)CSc1ccc(F)cc1	117.6
CS(=O)(=O)N1CC[C@@H]2[C@@H](CCC(=O)N2CCC2=CCCCC2)C1	-15.08
CN(Cc1cc(-c2cccnc2)no1)C(=O)C1CCCN1S(C)(=O)=O (stereo unspecified)	-3.149
CN(Cc1nc(C2CC2)no1)C(=O)C1COc2ccccc2C1 (stereo unspecified)	29.53
COc1ccc(-c2cnc(N(C)C)nc2C2CNCCO2)cc1.Cl (stereo unspecified)	76.7
O=C(C1CC1)N1CC[C@H](c2nnc(Cc3c[nH]c4ccccc34)o2)C1	-9.274
Cc1nc(N2C[C@@H](CN3CCCCC3)[C@@H](CO)C2)c2sccc2n1	8.907
CC(C)NC(=O)c1nc(Cn2c(C(F)F)nc3ccccc32)no1	117.9
CN(Cc1ncnn1C)C(=O)Nc1ccc(OC(F)F)cc1	-14.3
CC(=O)NCCNC(=O)c1sccc1Br	4.913
O[C@H]1CC[C@@H](Cc2cc(-c3ccccn3)on2)O[C@@H]1CNCC1CC1	8.949
CC(C)=CCN1CCC(c2nccn2Cc2cscn2)CC1	3.314
CCc1nccn1CCC(=O)N1CCN(c2ccccc2C)CC1C (stereo unspecified)	0.5766
CC(O)CN1CCC(CNCc2ccccc2Br)CC1 (stereo unspecified)	-8.503
CC(C)OCCS(=O)(=O)c1nccn1-c1cccc(F)c1	-15.74
CC(C)C(C(=O)N1CCC2(CC1)CN(C)C(=O)O2)c1ccccc1 (stereo unspecified)	-0.7993
CCn1nc(C(=O)N2CCNCC2C(=O)Nc2ccc(C)nc2)cc1C (stereo unspecified)	-9.898
O=C(Cc1ccco1)N1CCC2(CCOCC2COCC2CC2)CC1 (stereo unspecified)	-44.1
CCCc1nc(CNCC2CCCN2c2cccnn2)no1 (stereo unspecified)	124.8

SMILES	Percent Effect [%]
O=C(c1cncc(N2CC[C@@]3(O)CCNC[C@H]3C2)n1)N1CCCC1	-7.566
CCc1nc(C)c([C@H]2CN(C)C[C@@H]2C(=O)Nc2ccccc2F)[nH]1	-8.421
Cc1nn(C)c(N(C)C)c1CNCc1ccccc1CN(C)C	13.98
CCN(Cc1cccc(F)c1)Cc1nc2c(cnn2C)c(=O)[nH]1	117.6
c1ccc(N2CCOCC3(CCCN(c4nccs4)C3)C2)nc1 (stereo unspecified)	105.2
CCc1cc(N[C@H]2CC[C@H](O)CC2)n2nc(C)c(C)c2n1	-14.47
CCc1noc(C(C)N2CCN(CCc3ccncc3)CC2)n1 (stereo unspecified)	0.707
COc1ccc(-c2n[nH]cc2CN(C)CCCN2CCOCC2)c(F)c1	4.429
COc1cccc(S(=O)(=O)CCNCCn2cccn2)c1	2.314
CN(C)C(=O)c1cn[nH]c1C1CCCN1Cc1cncn1C (stereo unspecified)	96.91
Cc1ccc(C)c(Oc2ccc(CNC(=O)C3CNC(=O)N3)cn2)c1 (stereo unspecified)	-1.964
CC(C)N1CCC(CC(=O)N2CCC(C(O)c3nccn3C)CC2)CC1 (stereo unspecified)	112.6
Cc1cnc(N2CC[C@H]3[C@@H]2CCC(=O)N3c2ccccc2)nc1.O=C(O)C(F)(F)F	112.6
Cc1nccn1C1CCCN(C(=O)c2cccc3c2OCO3)C1 (stereo unspecified)	116.3
CCc1nc(CCNC(=O)NC2CCSCC2)cs1	5.983
CN(C)C(C(=O)N1CCN(CCn2cccc2)CC1)c1cccc(F)c1 (stereo unspecified)	-3.926
CCCc1nccn1-c1ccc(C(O)CN2CCOCC2)cc1 (stereo unspecified)	-2.856
Cc1noc(C(C)N2CCN(CCCN3CCCC3=O)CC2)n1 (stereo unspecified)	8.407
Cc1ccc(CN2CCOC3(CCN(C(=O)N4CCCC4)CC3)C2)cc1.O=C(O)C(F)(F)F	-8.825
CC(CCc1cccn1C)NC(=O)Nc1cccn(C)c1=O (stereo unspecified)	-4.481
Cc1oncc1C(=O)N1CC[C@H]2[C@@H]1CCC(=O)N2CC1CCOCC1	95.19
Cc1ncsc1CCN1CCC(N(C)Cc2noc(C(C)C)n2)C1 (stereo unspecified)	6.438
CCN1CCCC(O)(CNCc2ccccc2F)C1 (stereo unspecified)	5.055

From ChEMBL document CHEMBL3988442, “University of Dundee, Small-Polar-MMV Screening Library” (2021)
